# Measurements reported in publication PMC10812921, “Transcriptional Coactivator BOB1 (OBF1, OCA-B) Modulates the Specificity of DNA Recognition by the POU-Domain Factors OCT1 and OCT2 in a Monomeric Configuration”.
# What was measured:
# POU1 (OCT1 POU domain) = POU1 (OCT1 POU domain) (human, UniProt P14859 260-458); assay: EMSA-SELEX-seq; no BOB1; 20 mM Tris-HCl pH 7.6, 140 mM NaCl, 10% glycerol, 0.5 mM EDTA, 0.05% Triton X-100, 0.1 mg/mL BSA, 0.1 mg/mL poly(dI-dC), 5 mM DTT, room temperature, 20 min; high values mean tight binding; details: protein: recombinant; dsDNA, one strand shown
# POU1 (OCT1 POU domain), sequence (P14859 260-458): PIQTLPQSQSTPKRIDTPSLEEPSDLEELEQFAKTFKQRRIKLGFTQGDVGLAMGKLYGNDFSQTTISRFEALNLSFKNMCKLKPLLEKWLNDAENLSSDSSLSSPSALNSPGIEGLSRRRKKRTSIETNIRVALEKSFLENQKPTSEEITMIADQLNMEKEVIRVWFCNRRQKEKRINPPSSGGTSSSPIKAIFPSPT
# Outline: (§1)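 Binding preference is reported as the percentage of sequenced 8-mers that match a motif pattern. Tagged POU-domain proteins were made in E. coli BL21, purified under denaturing conditions and renatured. A 30 ng portion was combined with 300 ng of a PCR-amplified double-stranded random 35-nt library, with or without 28 ng coactivator protein, in 20 μL Tris–HCl pH 7.6 binding buffer for 20 min at RT. Complex bands were excised from native 6% PAGE, eluted and PCR-amplified over four rounds before Illumina sequencing.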
# POU2 (OCT2 POU domain) = target: T1, POU2 (OCT2 POU domain) (human, UniProt P09086 175-386); assay: as above; details: protein: recombinant; dsDNA, one strand shown
# T1 sequence: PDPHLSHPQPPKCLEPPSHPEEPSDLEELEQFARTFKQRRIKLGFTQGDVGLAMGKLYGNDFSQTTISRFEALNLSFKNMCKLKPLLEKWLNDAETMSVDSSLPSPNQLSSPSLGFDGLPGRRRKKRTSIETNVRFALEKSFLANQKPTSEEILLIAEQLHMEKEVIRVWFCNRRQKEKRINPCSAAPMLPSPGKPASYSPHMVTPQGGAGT
# Outline: as §1
# [1] = target: POU1 (OCT1 POU domain);BOB1 (OBF1, OCA-B) (human;human, UniProt P14859;Q16633 260-458;1-256, |); assay: EMSA-SELEX-seq; with BOB1 (ternary complex band); 20 mM Tris-HCl pH 7.6, 140 mM NaCl, 10% glycerol, 0.5 mM EDTA, 0.05% Triton X-100, 0.1 mg/mL BSA, 0.1 mg/mL poly(dI-dC), 5 mM DTT, room temperature, 20 min; high values mean tight binding; details: protein: recombinant;recombinant; copies: 1;1; dsDNA, one strand shown
# Outline: as §1
# [2] = target: T2, POU2 (OCT2 POU domain);BOB1 (OBF1, OCA-B) (human;human, UniProt P09086;Q16633 175-386;1-256, |); assay: as above; details: protein: recombinant;recombinant; copies: 1;1; dsDNA, one strand shown
# T2 sequence 1: T1 sequence
# T2 sequence 2: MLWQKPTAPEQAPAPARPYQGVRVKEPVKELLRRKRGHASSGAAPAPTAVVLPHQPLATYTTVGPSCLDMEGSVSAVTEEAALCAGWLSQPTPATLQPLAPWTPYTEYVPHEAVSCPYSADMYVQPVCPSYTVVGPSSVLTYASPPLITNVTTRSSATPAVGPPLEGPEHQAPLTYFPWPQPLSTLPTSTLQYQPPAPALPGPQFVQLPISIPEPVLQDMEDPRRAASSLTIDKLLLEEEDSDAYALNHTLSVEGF
# Outline: as §1
Sequence,binding signal (POU1 (OCT1 POU domain)),binding signal (POU2 (OCT2 POU domain)),binding signal [1],binding signal [2]
AATATAAG,0.101 % of ANNNNAAN 8-mers,0.123 % of ANNNNAAN 8-mers,0.0886 % of ANNNNAAN 8-mers,0.0966 % of ANNNNAAN 8-mers
ACAACAAG,0.0248 % of ANNNNAAN 8-mers,0.0167 % of ANNNNAAN 8-mers,0.0187 % of ANNNNAAN 8-mers,0.014 % of ANNNNAAN 8-mers
ACAAAAAC,0.0488 % of ANNNNAAN 8-mers,0.0397 % of ANNNNAAN 8-mers,0.0706 % of ANNNNAAN 8-mers,0.0405 % of ANNNNAAN 8-mers
ACTAGAAC,0.016 % of ANNNNAAN 8-mers,0.0207 % of ANNNNAAN 8-mers,0.0144 % of ANNNNAAN 8-mers,0.0149 % of ANNNNAAN 8-mers
ACCTGAAC,0.021 % of ANNNNAAN 8-mers,–,0.0113 % of ANNNNAAN 8-mers,0.0215 % of ANNNNAAN 8-mers
AGCAAAAG,0.0442 % of ANNNNAAN 8-mers,0.0322 % of ANNNNAAN 8-mers,0.062 % of ANNNNAAN 8-mers,0.0429 % of ANNNNAAN 8-mers
AAAAAAAA,0.11 % of ANNNNAAN 8-mers,0.193 % of ANNNNAAN 8-mers,0.174 % of ANNNNAAN 8-mers,0.13 % of ANNNNAAN 8-mers
ACACAAAA,0.0454 % of ANNNNAAN 8-mers,0.0374 % of ANNNNAAN 8-mers,0.0644 % of ANNNNAAN 8-mers,0.0363 % of ANNNNAAN 8-mers
ACCGAAAA,0.0248 % of ANNNNAAN 8-mers,0.0322 % of ANNNNAAN 8-mers,0.0226 % of ANNNNAAN 8-mers,0.0165 % of ANNNNAAN 8-mers
AGCCTAAA,0.0271 % of ANNNNAAN 8-mers,0.0316 % of ANNNNAAN 8-mers,0.0191 % of ANNNNAAN 8-mers,0.0206 % of ANNNNAAN 8-mers
ACCTCAAT,0.0202 % of ANNNNAAN 8-mers,0.0196 % of ANNNNAAN 8-mers,0.025 % of ANNNNAAN 8-mers,0.0289 % of ANNNNAAN 8-mers
AATTAAAT,0.333 % of ANNNNAAN 8-mers,0.39 % of ANNNNAAN 8-mers,0.19 % of ANNNNAAN 8-mers,0.173 % of ANNNNAAN 8-mers
AAAAAAAC,0.0583 % of ANNNNAAN 8-mers,0.0593 % of ANNNNAAN 8-mers,0.0784 % of ANNNNAAN 8-mers,0.0512 % of ANNNNAAN 8-mers
ATGACAAT,0.0576 % of ANNNNAAN 8-mers,0.0737 % of ANNNNAAN 8-mers,0.0453 % of ANNNNAAN 8-mers,0.0471 % of ANNNNAAN 8-mers
ACTGCAAT,0.0301 % of ANNNNAAN 8-mers,0.0213 % of ANNNNAAN 8-mers,0.0367 % of ANNNNAAN 8-mers,0.0248 % of ANNNNAAN 8-mers
